Screening data: PubChem BioAssay, National Center for Advancing Translational Sciences (NCATS)
Only a selection was taken, and hits are over-represented in it overall.
TDP1 cell noCPT: qHTS for Inhibitors of human tyrosyl-DNA phosphodiesterase 1 (TDP1): qHTS in cells in absence of CPT; DT40 Tdp1-/- hTDP1 cells, no CPT, ATP luminescence, 48 h; Potency, µM (doses to about 46.2 µM), usual class: inhibitors; hit rate 15% among 420,000; further: nearly all actives have a fitted effect of over 55% in size
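Cells were dispensed at 400 per well, compounds added by pin tool, plates incubated ≥48 hr at 37 °C, then CellTiter-Glo added for 30 min at room temperature before luminescence reading. Line: DT40 Tdp1-/- complemented with hTDP1; camptothecin omitted.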
12-LOX inh: ALOX12 (human) lipoxygenase inhibition. P18054. purified 12hLO, xylenol orange hydroperoxide absorbance. Potency, µM (doses to about 108 µM), hits mostly inhibitors. hit rate 1.1% among 580,000
Target sequence (P18054 whole entry, looked up): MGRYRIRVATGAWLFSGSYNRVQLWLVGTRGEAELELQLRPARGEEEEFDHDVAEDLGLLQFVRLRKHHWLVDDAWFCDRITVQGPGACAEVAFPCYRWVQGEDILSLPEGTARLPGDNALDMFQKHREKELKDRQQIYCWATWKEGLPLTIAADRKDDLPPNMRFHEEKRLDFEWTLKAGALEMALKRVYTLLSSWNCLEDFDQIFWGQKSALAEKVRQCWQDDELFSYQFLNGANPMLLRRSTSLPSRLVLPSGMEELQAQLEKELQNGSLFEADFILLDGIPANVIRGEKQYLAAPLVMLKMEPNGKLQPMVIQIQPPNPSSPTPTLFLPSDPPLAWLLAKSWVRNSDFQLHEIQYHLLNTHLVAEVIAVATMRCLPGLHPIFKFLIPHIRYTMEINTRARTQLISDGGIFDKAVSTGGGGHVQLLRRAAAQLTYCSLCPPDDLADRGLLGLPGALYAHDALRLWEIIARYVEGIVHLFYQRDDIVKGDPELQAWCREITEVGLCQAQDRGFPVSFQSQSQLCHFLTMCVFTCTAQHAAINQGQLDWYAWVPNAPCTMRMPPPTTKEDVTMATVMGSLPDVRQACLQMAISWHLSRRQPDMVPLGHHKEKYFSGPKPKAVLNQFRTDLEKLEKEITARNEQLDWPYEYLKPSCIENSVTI
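Purified human 12hLO at 150 nM in 25 mM Hepes, 0.01% Triton X-100, pH 7.0, preincubated 15 min at room temperature with compound. Reaction started with 40 uM arachidonic acid, 30 min at room temperature. Hydroperoxide measured by Fe-xylenol orange, 573/405 nm absorbance ratio.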
HT1080 IDH1KD tx: kills HT-1080 cells with IDH1 knockdown; HT-1080 IDH1 knockdown viability, ATP luminescence, 48 h; Potency, µM (top dose mostly 46.1 µM), most hits filed as cytotoxic; hit rate 2% among 360,000
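Cytotoxicity counter-line: IDH1KD HT-1080, 48 h, CellTiter-Glo. Curves classed by r2, magnitude and activity.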
DT40 TDP1 CPT: growth inhibition of DT40 Tdp1-/-;hTDP1 cells with camptothecin (screen for TDP1 inhibitors); hit rate 12% among 420,000; AID 686979; chicken DT40 Tdp1-/-;hTDP1 cells + 20 nM CPT, ATP luminescence, 48 h; Potency, µM (top dose mostly 46.2 µM), usual class: inhibitors; further: nearly all actives have a fitted effect of over 55% in size
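Chicken DT40 Tdp1-/- cells complemented with human TDP1, 400 cells/well, exposed to compounds plus 20 nM camptothecin for at least 48 h at 37 C; viability read as ATP content by CellTiter-Glo luminescence.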
HT1080NT lethal: kills 2HG-producing HT-1080-NT fibrosarcoma cells; AID 686970; Potency, µM (doses to about 46.1 µM), hits mostly cytotoxic; HT-1080-NT fibrosarcoma viability, CellTiter-Glo ATP luminescence, 48 h; hit rate 1.6% among 360,000;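 further: NT is the 2HG producing partner of a matched IDH1 knockdown line; nearly all actives have a fitted effect of over 55% in size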
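Compounds were tested in concentration-response format on HT-1080-NT cells for 48 hours at 37 degrees C. Cell viability came from CellTiter-Glo luminescence; curves were classified by r2, response magnitude and activity.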
IL-1B inflam inh: inhibitors of inflammasome signaling (IL-1 beta secretion); hit rate 4.7% among 360,000; THP-1 LPS/ATP IL-1B secretion, AlphaLISA, 16 h; hits give low values; AID 743279; activity change, % at 57.5 µM; in the data active means activity change below about -50%; inconclusive means mostly about -30% to -49%
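Secreted IL-1B measured by AlphaLISA bead assay after 16 h compound exposure of THP-1 cells; compounds (final up to 57.5 uM) added 1 h before LPS (250 ng/mL) and ATP (1.25 mM) stimulation; lower signal means less secretion.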
Numbers stand for hits; - = inactive; ? = inconclusive; . = not tested or not shown; [ ] = remark or other dose. Unless noted, the call rests on the fitted dose curve; in most records, active means well fitted curve in the direction sought with a large enough effect; inconclusive means small, poorly fitted or top-dose-only effect, or another doubt; inactive means no such curve, though single readings can be large; an effect the other way counts as inactive or inconclusive.

SMILES	TDP1 cell noCPT	12-LOX inh	HT1080 IDH1KD tx	DT40 TDP1 CPT	HT1080NT lethal	IL-1B inflam inh
COc1cccc(Nc2nc(C(N)CO)cs2)n1 (stereo not drawn)	?	-	-	?	-	.
COc1ccc(OCCOC(=O)c2ccc3nccnc3c2)cc1	.	-	.	.	.	.
NC(=NCc1ccc2c(c1)OCO2)NC(=O)c1ccccc1	?	-	-	-	-	-
COc1ccc(-c2cc(C(F)(F)F)n3nc(C(=O)NCCN4CCOCC4)cc3n2)cc1	?	-	-	?	-	-
Cc1c(CCC(=O)NCc2ccc(F)cc2)c(=O)oc2c(C)c(O)ccc12	.	-	.	.	.	.
Cc1ccc(NS(=O)(=O)c2cc(OCC(N)=O)c(C)cc2Cl)cc1C	?	?	-	20µM	-	-
CC1CCN(CCCNC(=O)CCc2nnc3n(CCc4ccccc4)c(=O)c4ccccc4n23)CC1	16µM	-	-	?	-	?
COc1ccc(CCNc2ncnc3c2CN(C2CCCNCC2)C(=O)CN3C)cc1 (stereo not drawn)	.	-[6.33 µM]	.	.	.	.
Cc1cc(Cl)nc2ccccc12	-	.	.	-	.	.
Cc1cc2c(cc1C)N(C(=O)CCl)CC(=O)N2	2.59µM	.	23.1µM	2.31µM	?	-65.4
C=C1C(=O)[C@@]23[C@H](O)C[C@@H]4C(C)(C)CC[C@H](O)[C@]4(C)[C@@H]2C[C@H](O)[C@@H]1[C@H]3O	?	-	?	3.3µM	-	?
Cc1ccc(C(=O)C2CCN(CC(=O)N3CCN(c4ccc(F)cc4)CC3)CC2)cc1	18µM	-	-	?	-	-55
O=C(CSc1nnc(-c2cc3ccccc3cc2O)n1Cc1ccco1)c1ccc(F)cc1	16µM	-	?	13µM	-	-
N#C/C(=C/c1ccc2c(c1)OCO2)C(=O)Nc1ccc(O)cc1	12µM	-	-	7.3µM	-	-
CC1CCN(c2ccc(-c3ccc(NS(=O)(=O)c4ccc(Cl)s4)cc3)nn2)CC1	.	-	.	.	.	.
CCOc1ccccc1NS(=O)(=O)c1cc(-c2cnc(C3CC3)o2)ccc1C	?	-	.	-	.	.
COc1ccc2cc(C(=O)NCc3ccc4c(c3)CCN4C(=O)c3ccc(F)cc3)[nH]c2c1	18µM	-	.	21µM	.	.
COc1cc(CN(C)CC2CCCN(CCc3ccccc3F)C2)cc(Cl)c1OC (stereo not drawn)	25.9µM	?	?	?	-	-83.8
OC[C@H]1O[C@@H](c2nc(-c3cccc4ccccc34)no2)[C@H](O)[C@@H]1O	15µM	-	-	?	?	-68
COc1ccccc1C(=O)N1CCC(c2nc3ccccc3o2)CC1	.	-	.	.	.	.
Cn1c(NCC(O)c2ccccc2)nc2c1c(=O)n(Cc1ccc(Cl)cc1)c(=O)n2C (stereo not drawn)	20.6µM	-	-[9.24 µM]	16.4µM	?	-
CCOC(=O)c1ccccc1NC(=O)CN1CCCN(Cc2cc(C)ccc2C)S1(=O)=O	21µM	-	.	21µM	.	.
COC(=O)c1ccc(-n2c(C)cc(/C=N/Nc3nc(C)cc(=O)[nH]3)c2C)cc1	16.4µM	-	-	14.6µM	-	-
Cc1ccc(S(=O)(=O)/N=C(/Nc2ccc([N+](=O)[O-])cc2)c2ccccc2)cc1	?	45µM	-	-	-	-
O=C(CCc1c[nH]c2ccccc12)Nc1cccc(C(F)(F)F)c1	.	-	.	.	.	.
SMILES	TDP1 cell noCPT	12-LOX inh	HT1080 IDH1KD tx	DT40 TDP1 CPT	HT1080NT lethal	IL-1B inflam inh
O=[N+]([O-])c1cc(S(=O)(=O)N2CCOCC2)ccc1NS(=O)(=O)c1ccccc1	-	-	-	-	-	-83
COc1ccccc1-c1cc(NC(=O)C(C)SC)n[nH]1 (stereo not drawn)	.	-	.	.	.	.
COc1ccc(OC)c(N(CC(=O)Nc2cccnc2)S(=O)(=O)c2ccccc2)c1	?	-	3.3µM	?	6.5µM	-
CCCCCOc1c(Cl)cc(C(=O)N(Cc2ccc(C)o2)C2CCS(=O)(=O)C2)cc1Cl (stereo not drawn)	16.4µM	-	.	18.4µM	.	.
CC(C)(C)c1cc(NC(=O)Nc2ccc(Cl)c(Cl)c2)no1	.	-	.	.	.	.
CC(=O)Nc1nnc(CCS(=O)(=O)c2ccc(Cl)cc2)s1	-	-	-	-	-	-
O=S1(=O)C[C@H](N2CCN(c3ccccc3F)CC2)[C@@H](S(=O)(=O)c2ccccc2)C1	.	-	.	.	.	.
Clc1ccc(Cn2c(CN3CCOCC3)nc3ccccc32)c(Cl)c1	.	-	.	.	.	.
Cc1oc(-c2ccccc2F)nc1CS(=O)(=O)CC(=O)N1CCN(c2ccc(Cl)cc2)CC1	21µM	-	.	26µM	.	.
CCc1nn2c(=O)cc(CSc3n[nH]c(-c4cccc(C)c4)n3)nc2s1	.	-	.	.	.	.
CCN(CC)S(=O)(=O)c1ccc(S(=O)(=O)N2CCCC(C(=O)NC3CC3)C2)cc1 (stereo not drawn)	5.8µM	-	-	1.3µM	-	-
Cc1ccc(/C=C/c2onc(C)c2S(=O)(=O)N2CCC(C(=O)Nc3cc(F)ccc3F)CC2)cc1	-	-	.	?	.	.
COc1ccc(CC(=O)NCC(c2ccc(Cl)cc2)N2CCOCC2)cc1 (stereo not drawn)	-	-	.	-	.	.
Nc1nc(N)nc(-c2cc(F)ccc2O)n1	?	-	-	?	-	-99
CC(c1ccco1)N(C(=O)C12CC3CC(CC(C3)C1)C2)c1ccccn1 (stereo not drawn)	?	?	-	21µM	-	-
Cn1nc(-c2ccccc2)c(C(=O)Nc2ccc(Cl)cc2)c1Cl	-	-	-	-	-	-
CCOC(=O)[C@]12CCC=C1N(Cc1ccc3c(c1)OCO3)C(=O)[C@H](CC(=O)NCc1cccc(C(F)(F)F)c1)C2	23µM	-	?	21µM	?	-
CSc1nnc2c(n1)[nH]c1c(C)cccc12	?	-	-	?	-	-
O=C(NCCCN1CCOCC1)c1ccc2c(c1)N(Cc1ccccc1)CCS2	23.1µM	-	-	?	-	?
CCC(=O)C1=C(c2ccc(Cl)cc2)N(C(=O)CC)n2c(C)nnc2S1	7.31µM	-	.	8.2µM	.	.
Clc1cccc(Cl)c1C[n+]1cccc2ccccc21	2.1µM	-	?	2.1µM	?	-
COc1ccc(CCNC(=O)CCc2c(C)nn(C)c2C)cc1OC	.	-	.	.	.	.
COc1cc(OC)cc(C2=Cc3ccccc3C(CC(C)=O)N2c2ccc(C#CC3(N)CCCCC3)cc2)c1 (stereo not drawn)	?	-	13µM	?	14.6µM	-
Cn1c(=O)c2nc(SCC(=O)Nc3ccc(F)c(Cl)c3)n(C)c2n(C)c1=O	.	-	.	.	.	.
O=C(NCc1ccccc1)NC1CCN(C(=O)N2CC3CC(C2)[C@H]2CCCC(=O)N2C3)CC1 (stereo partly drawn)	.	-	.	.	.	.
CCc1cc(C(=O)N2CCCC(N3CCN(c4cccc(C(F)(F)F)c4)CC3)C2)n(C)n1 (stereo not drawn)	12µM	-	-	12µM	-	-
COC(CNC(=O)c1cc(S(=O)(=O)N2CCc3ccccc32)ccc1F)OC	-	-	-	?	-	-
CCCNc1c(NC(=O)c2ccccc2OC)c(=O)oc2ccccc12	.	-	.	.	.	.
